Bioassay records as filed in PubChem BioAssay.
Most compounds without a hit are left out; they make up all but 7.3% or so of the library.
FLuc modulator – qHTS profiling assay for firefly luciferase inhibitor/activator using purifed enzyme and Km concentrations of substrates (counterscreen for miR-21 project). Luciferin 4-monooxygenase (Photinus pyralis), P08659. Potency, µM (top dose mostly 57.5 µM), most hits filed as inhibitors. purified FLuc, Km substrates, luminescence inhibition. 360,000 tested, 6.9% active; further: nearly all actives have a fitted effect of over 55% in size
Target sequence (P08659 whole entry, looked up): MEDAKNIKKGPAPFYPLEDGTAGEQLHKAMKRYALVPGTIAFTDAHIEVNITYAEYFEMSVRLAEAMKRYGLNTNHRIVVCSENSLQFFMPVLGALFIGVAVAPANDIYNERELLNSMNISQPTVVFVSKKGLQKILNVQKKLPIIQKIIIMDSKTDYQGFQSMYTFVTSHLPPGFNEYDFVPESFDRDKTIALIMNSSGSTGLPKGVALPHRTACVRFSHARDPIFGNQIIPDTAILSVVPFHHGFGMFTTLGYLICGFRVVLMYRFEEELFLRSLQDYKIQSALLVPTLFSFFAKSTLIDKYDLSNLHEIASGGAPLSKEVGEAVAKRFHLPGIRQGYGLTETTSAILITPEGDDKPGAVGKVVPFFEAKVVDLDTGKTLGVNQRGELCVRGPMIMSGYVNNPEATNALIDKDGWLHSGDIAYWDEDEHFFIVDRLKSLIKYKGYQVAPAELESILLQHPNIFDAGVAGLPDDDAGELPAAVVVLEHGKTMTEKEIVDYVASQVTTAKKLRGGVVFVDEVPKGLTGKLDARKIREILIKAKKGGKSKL
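Biochemical qHTS of compounds, final roughly 60 µM downward over six points, against 10 nM purified firefly luciferase using Km concentrations of substrates (10 uM D-luciferin, 10 uM ATP) in Tris acetate pH 7.5 buffer; luminescence output.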
Luc counter – Counterscreen for Luciferase (Kinase-Glo TM) Inhibition. Luciferin 4-monooxygenase (Photuris pensylvanica), Q27757. Kinase-Glo luciferase, ATP luminescence, 8 min. Potency, µM (top dose mostly 38.3 µM), hits mostly inhibitors. 200,000 tested, 0.28% active; further: nearly all actives have a fitted effect of over 60% in size
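Light output from Kinase-Glo luciferase with luciferin and 10 uM ATP in 50 mM imidazole pH 7.2, KCl, MgCl2, Tween 20, BSA; compound pin-delivered, 8-min ambient incubation, then luminescence read.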
SMN2 splice enh – qHTS Assay for Enhancers of SMN2 Splice Variant Expression | HEK293 SMN2-luciferase splicing reporter, luminescence, 30-36 h | Potency, µM (titrated, usually from 46.1 µM), usual class: activators | 210,000 tested, 2.8% active | AID 1458, 2008; further: nearly all actives have a fitted effect of over 55% in size
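HEK293 cells carry an SMN2 […]–luciferase reporter in which exon 7 inclusion puts luciferase in frame. Cells were plated 10-12 h before compound addition, then incubated 30-36 h at 37C. ONE-Glo luminescence was read; sodium butyrate at 4.5 mM final served as control.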
ELG1 genotox – qHTS screen for small molecules that induce genotoxicity in human embryonic kidney (HEK293T) cells expressing luciferase-tagged ELG1. HEK293T ELG1-luciferase reporter, luminescence, 16 h. 330,000 tested, 1.3% active. Potency, µM (highest dose often 46 µM), usual class: activators. AID 504466, 2011; further: nearly all actives have a fitted effect of over 60% in size
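16 hr compound incubation (37 °C, 5% CO2) of HEK293T cells carrying luciferase-tagged ELG1; luciferase then measured by ONE-Glo luminescence after 30 min at RT.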
NPC1 promoter act – qHTS Assay for NPC1 Promoter Activators | Huh7 NPC1 promoter luciferase reporter, 24 h | Potency, µM (doses to about 9.22 µM), most hits filed as activators | 320,000 tested, 2.4% active; further: nearly all actives have a fitted effect of over 60% in size
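Luminescence read-out of NPC1 promoter-driven luciferase in stably transfected Huh7 cells; compounds delivered in DMSO and left 24 h at 37C, 5% CO2, qHTS titration format.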
Rab9 prom act – qHTS Assay for Rab9 Promoter Activators; Huh7 Rab9 promoter-luciferase reporter, luminescence, 24 h; Potency, µM (highest dose often 9.22 µM), usual class: activators; 320,000 tested, 2.8% active; AID 485297, 2010; further: nearly all actives have a fitted effect of over 60% in size
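Cell-based reporter: Huh7 stable for Rab9 promoter-driven luciferase, plated in reduced-serum medium with 10% FBS at 1500 cells/well, compound-treated 24 h at 37 °C, luminescence read after 10 min reagent.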
Each line names hits and unclear results; the compound was inactive in the other large screens. The call rests on the fitted dose curve; in most records, active means well fitted curve in the direction sought with a large enough effect; inconclusive means small, poorly fitted or top-dose-only effect, or another doubt; inactive means no such curve, though single readings can be large; an effect the other way counts as inactive or inconclusive.

COc1ccc(NC(=O)Cc2coc3ccc4ccccc4c23)cc1S(=O)(=O)N1CCOCC1	FLuc modulator 13µM
NS(=O)(=O)c1ccc(NC(=O)Nc2ccc3c(c2)OCO3)cc1	FLuc modulator 15µM, ELG1 genotox inconclusive, NPC1 promoter act inconclusive, Rab9 prom act inconclusive (no result: Luc counter, SMN2 splice enh)
CN(N=Nc1ccc([N+](=O)[O-])cc1)c1ccccc1	FLuc modulator 5.36µM, SMN2 splice enh 20µM, ELG1 genotox inconclusive, NPC1 promoter act 3.98µM, Rab9 prom act inconclusive
CCN(CC)CCN(C(=O)c1ccc2c(c1)OCCO2)c1nc2cc3c(cc2s1)OCO3	none (no result: Luc counter, SMN2 splice enh)
COc1cc(NC(=O)C2=CC(c3ccc(F)cc3)=NS(=O)(=O)N2C)cc(OC)c1OC	FLuc modulator 1.3µM (no result: Luc counter, SMN2 splice enh, ELG1 genotox, NPC1 promoter act, Rab9 prom act)
Cc1cc(N/N=C/c2ccccc2O)nc(-c2ccccc2O)n1	FLuc modulator 8.5µM
O=C(Nc1ccc2nc(C3CC3)n(Cc3ccccc3)c(=O)c2c1)C1CC1	ELG1 genotox inconclusive, NPC1 promoter act 2.82µM, Rab9 prom act 2.51µM (no result: Luc counter, SMN2 splice enh)
Cc1ccc(CNC(=O)c2cc(-c3ccc(C)c(C)c3)nc3ccccc23)cc1	none (no result: Luc counter, SMN2 splice enh, ELG1 genotox, NPC1 promoter act, Rab9 prom act)
CCOc1ccc(CCNC(=O)CSCc2nc(-c3cccc(C)c3)oc2C)cc1OCC	none (no result: Luc counter, ELG1 genotox, NPC1 promoter act, Rab9 prom act)
Cc1ccccc1Nc1nc2ccccc2s1	FLuc modulator 4.8µM, SMN2 splice enh 11µM, ELG1 genotox inconclusive, NPC1 promoter act 3.5µM, Rab9 prom act 2.5µM
O=C(NC1=NCCS1)c1cc(-c2ccc(F)cc2)nc2ccccc12	FLuc modulator 5.4µM
O=C(c1cc(-c2ccc(F)cc2)nc2ccccc12)N1CCC1	none (no result: FLuc modulator, Luc counter, SMN2 splice enh, NPC1 promoter act, Rab9 prom act)
O=c1cc(-c2ccc(Cl)cc2)oc(=O)[nH]1	FLuc modulator 17µM (no result: Luc counter, SMN2 splice enh)
CCOC(=O)c1c(NC(=O)CSc2nc(-c3ccc(OC)cc3)cc(C(F)(F)F)n2)sc(C)c1C	none (no result: Luc counter, ELG1 genotox, NPC1 promoter act, Rab9 prom act)
Cc1nc(Cl)sc1C(=O)Nc1ccc(Cl)cc1	FLuc modulator 15µM
Cc1ccc(Nc2nc(NCc3ccco3)c3ccccc3n2)cc1	FLuc modulator 21µM
COc1cc(/C=C2\C(=O)NN(c3ccc(C)cc3)C2=O)cc([N+](=O)[O-])c1O	FLuc modulator 27µM
COc1ccc(C2=NS(=O)(=O)N(C)C(C(=O)Nc3ccc(C)cc3)=C2)cc1	none (no result: Luc counter, SMN2 splice enh)
O=C(O)C(F)(F)C(F)(F)C(F)(F)C(F)(F)C(=O)O	none (no result: FLuc modulator, ELG1 genotox, NPC1 promoter act, Rab9 prom act)
CC1CCN(C(=O)COC(=O)c2ccc(Br)o2)CC1	FLuc modulator 24µM, ELG1 genotox inconclusive
C/C(=N\NC(=S)Nc1ccccc1C)c1ccc(O)cc1	FLuc modulator 21µM
CC(=O)Nc1ccc(C)c([N+](=O)[O-])c1	none (no result: SMN2 splice enh)
O=C(NCCc1cccs1)C1CCC(=O)N(CCc2cccc(F)c2)C1 (stereo unspecified)	none (no result: Luc counter, SMN2 splice enh)
COc1ccccc1NC(CC(=O)c1ccccc1)C(=O)OCC(=O)c1ccc(Br)cc1 (stereo unspecified)	FLuc modulator 2.13µM, ELG1 genotox 2.06µM
Cc1ccc(-c2nc3sc4c(c3c(=O)n2N)CC(C)(C)OC4)cc1	none
CCN1CCN(Cc2c(O)ccc3c(=O)c(-c4ccccc4OC)coc23)CC1	none
Nc1nc(CSc2ccccn2)nc(Nc2ccccc2)n1	FLuc modulator 9.5µM, SMN2 splice enh 11µM, ELG1 genotox inconclusive, NPC1 promoter act 2.8µM, Rab9 prom act 1.4µM
